Source: PubChem BioAssay (NCATS)
Results filed as inconclusive are left out. Calls follow the shape of the dose curve; as a rule, active = well fitted curve in the direction sought with a large enough effect; inconclusive = small, poorly fitted or top-dose-only effect, or another doubt; inactive = no such curve, though single readings can be large; an effect the other way counts as inactive or inconclusive.

Assays:
[1] = system: Zika virus NS2B-NS3 protease; assay: Primary screen GU AMC qHTS for Zika virus inhibitors (AID 1347154);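 also: 0% = no-inhibitor control and -100% = no-enzyme control; nearly all actives have a fitted effect of over 70% in size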
Procedure, shortened: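 Fluorogenic AMC-substrate cleavage by noncovalent NS2B-NS3 protease complex (25 nM, pH 8.0 Tris buffer with Tween 20) followed for 15 minutes at room temperature (~20% conversion). Percent inhibition from ex340/em450 signal change, fitted by 4-parameter Hill equation.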

[2] = Confirmatory qHTS for small molecule stabilizers of the endoplasmic reticulum resident proteome: Secreted ER Calcium Modulated Protein (SERCaMP) assay (AID 1508628); also: series mostly up to about 76 µM; % is scaled to controls: 0 for no effect and ±100 for the full control effect; nearly all actives have a fitted effect of over 40% in size
Procedure, shortened: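 Reporter secretion upon ER calcium depletion (100 nM thapsigargin, 4 h, 37C) is measured as medium luminescence with coelenterazine, after 16 h compound pretreatment of SH-SY5Y-GLuc-SERCaMP cells; primary at three concentrations up to 38.3 uM, follow-up at 11 (up to 76.6 uM).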

[3] = Cell Viability qHTS for small molecule stabilizers of the endoplasmic reticulum resident proteome (AID 1508629); settings: cell viability counter-screen, 100 nM thapsigargin for final 4 h;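 also: human SH-SY5Y neuroblastoma cells carrying the GLuc-SERCaMP reporter; compound exposure about 46 h in total before the viability read; % is scaled to controls: 0 for no effect and ±100 for the full control effect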

CC(C)C[C@H](NC(=O)[C@H](Cc1ccccc1)NC(=O)CNC(=O)[C@H](C)NC(=O)[C@@H](N)Cc1ccc(O)cc1)C(=O)O
inactive: activity change, negative = inhibition [1] 14.3% [at 6.83 µM] | activity change, negative = decrease [2] 16.6% [at 9.4 µM] | max response [3] 9.07%
